From PubChem BioAssay (NCI) come the findings set out here.

Assay [1] in a line: NCI Yeast Anticancer Drug Screen. Data for the rad50 strain (AID 155).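 Further: 0% = growth of vehicle-only cultures of the same strain.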 Conditions: S. cerevisiae rad50 strain growth inhibition, stronger effect = higher value. The method, boiled down:
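Readout: growth inhibition relative to vehicle-treated cultures. Compound exposure was carried out in a genetically defined yeast strain deficient in DNA damage repair.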

A short description of assay [2]: NCI Yeast Anticancer Drug Screen. Data for the mec2-1 strain (AID 157). Conditions: S. cerevisiae mec2-1 strain, stronger effect = higher value. The method, boiled down:
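Mutant yeast (mec2-1) grown with compound; growth inhibition relative to vehicle control reported.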

Assay [3] can be described thus: NCI Yeast Anticancer Drug Screen. Data for the sgs1 mgt1 strain (AID 161).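 Further: 0% = growth of cultures given vehicle only.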 Conditions: S. cerevisiae sgs1 mgt1 strain, stronger effect = higher value. The method, boiled down: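 Growth of a repair-deficient yeast mutant was monitored after compound treatment and expressed as inhibition relative to vehicle-treated cultures.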
Assay [4] is described as follows: NCI Yeast Anticancer Drug Screen. Data for the cln2 rad14 strain (AID 165).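 Further: 0% = growth equal to vehicle treated cultures.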 Conditions: S. cerevisiae cln2 rad14 strain, stronger effect = higher value. Put shortly: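 Readout is yeast growth inhibition versus vehicle-treated controls, using a strain with cln2 and rad14 alterations exposed to compound.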
A short description of assay [5]: NCI Yeast Anticancer Drug Screen. Data for the bub3 strain (AID 167). Particulars: S. cerevisiae bub3 mutant strain, stronger effect = higher value. The method, boiled down:
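Readout: yeast growth inhibition, expressed relative to vehicle-only wells. The test organism is a mutant strain from a panel with lesions in DNA repair or checkpoint genes.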

Assay [6] is described as follows: NCI Yeast Anticancer Drug Screen. Data for the mlh1 rad18 strain (AID 175). Particulars: S. cerevisiae mlh1 rad18 strain growth inhibition, stronger effect = higher value. The method, boiled down:
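Genetically defined yeast (DNA repair-deficient) exposed to compounds; growth inhibition determined relative to vehicle.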

Setting [7] is: at 5.0 µM (retest, dose inferred, filed as 0.5).
Where [8] appears, read: at 50.0 µM (retest, dose inferred, filed as 5.0).

Structures are written as SMILES. The panel holds about 79,000 compounds, 15% with a hit somewhere; the sample as a whole holds those more often. A number with no mark means an inactive call. Calls of active or inactive are those of the source. No stated cut-off is given here; in the data, active means growth inhibition above about 70%; inactive means the rest.

For `NCc1cccc(O)c1O`, the growth inhibition in assay [1] (setting [7]) was 27%; in assay [1] (setting [8]), 61%; in assay [1] (at 50.0 µM) it was 73.7% (active); in assay [2] (setting [7]) it was 22%; in assay [2] (setting [8]), 41%; in assay [2] (at 50.0 µM) it was 81.1% (active). Also, the growth inhibition was 14% in assay [3] (setting [7]); 51% in assay [3] (setting [8]); 41.5% in assay [3] (at 50.0 µM); 15% in assay [4] (setting [7]); 46% in assay [4] (setting [8]); 24.7% in assay [4] (at 50.0 µM). Moreover, the growth inhibition in assay [5] (setting [7]) is 20%; in assay [5] (setting [8]), 72% (active); in assay [5] (at 50.0 µM), 53.6%; in assay [6] (setting [7]), 28%; in assay [6] (setting [8]), 44%; in assay [6] (at 50.0 µM) it was 24.9%.
In the case of `CN(C)c1ccc(C2(Cl)c3ccccc3N(Cc3ccccc3)c3ccccc32)cc1`, the growth inhibition was 99% (active) in assay [1] (setting [7]); 94% (active) in assay [1] (setting [8]); 96.5% (active) in assay [1] (at 50.0 µM); 99% (active) in assay [2] (setting [7]); 95% (active) in assay [2] (setting [8]); 97.2% (active) in assay [2] (at 50.0 µM). Further, the growth inhibition in assay [3] (setting [7]) was 99% (active); in assay [3] (setting [8]) it was 95% (active); in assay [3] (at 50.0 µM) it was 96% (active); in assay [4] (setting [7]) it was 99% (active); in assay [4] (setting [8]), 93% (active); in assay [4] (at 50.0 µM), 93.2% (active). In addition, the growth inhibition in assay [5] (setting [7]) was 99% (active); in assay [5] (setting [8]), 94% (active); in assay [5] (at 50.0 µM) it was 96.4% (active); in assay [6] (setting [7]), 99% (active); in assay [6] (setting [8]), 94% (active); in assay [6] (at 50.0 µM) it was 96.3% (active).
Regarding `Cc1ccc(S(=O)(=O)OC2C(C)OCOC(C)C2OS(=O)(=O)c2ccc(C)cc2)cc1` (stereo unspecified), the growth inhibition in assay [1] (setting [7]) is 1%; in assay [1] (setting [8]), 0%; in assay [1] (at 50.0 µM), 24.6%; in assay [2] (setting [7]) it was -2%; in assay [2] (setting [8]), -1%; in assay [2] (at 50.0 µM), 11.9%. Moreover, the growth inhibition is -2% in assay [3] (setting [7]); -17% in assay [3] (setting [8]); 5.9% in assay [3] (at 50.0 µM); 0% in assay [4] (setting [7]); -12% in assay [4] (setting [8]); 16.6% in assay [4] (at 50.0 µM). For the same compound, the growth inhibition in assay [5] (setting [7]) is 2%; in assay [5] (setting [8]), 15%; in assay [5] (at 50.0 µM), 93% (active); in assay [6] (setting [7]) it was 1%; in assay [6] (setting [8]) it was 1%; in assay [6] (at 50.0 µM), -3.85%.
Take `CCCCCCCCCCCCNCc1ccc2c(c1)OCO2`: the growth inhibition in assay [1] (setting [7]) is 98% (active); in assay [1] (setting [8]), 96% (active); in assay [1] (at 50.0 µM) it was 98.8% (active); in assay [2] (setting [7]) it was 99% (active); in assay [2] (setting [8]), 97% (active); in assay [2] (at 50.0 µM) it was 99.1% (active). The growth inhibition in assay [3] (setting [7]) was 99% (active); in assay [3] (setting [8]) it was 96% (active); in assay [3] (at 50.0 µM) it was 57.8%; in assay [4] (setting [7]), 99% (active); in assay [4] (setting [8]), 96% (active); in assay [4] (at 50.0 µM), 95.9% (active). Further, the growth inhibition in assay [5] (setting [7]) is 99% (active); in assay [5] (setting [8]), 95% (active); in assay [5] (at 50.0 µM), 98.7% (active); in assay [6] (setting [7]), 99% (active); in assay [6] (setting [8]) it was 95% (active); in assay [6] (at 50.0 µM), 99% (active).
Take `OCCc1ccccc1C(c1ccccc1)c1ccccc1`: the growth inhibition in assay [1] (setting [7]) is 5%; in assay [1] (setting [8]), 98% (active); in assay [1] (at 50.0 µM), 99.3% (active); in assay [2] (setting [7]), -4%; in assay [2] (setting [8]) it was 99% (active); in assay [2] (at 50.0 µM) it was 99.4% (active). Further, the growth inhibition in assay [3] (setting [7]) was 1%; in assay [3] (setting [8]), -16%; in assay [3] (at 50.0 µM), 99.2% (active); in assay [4] (setting [7]), 8%; in assay [4] (setting [8]), 99% (active); in assay [4] (at 50.0 µM), 98.8% (active). For the same compound, the growth inhibition is 0% in assay [5] (setting [7]); 99% (active) in assay [5] (setting [8]); 99.2% (active) in assay [5] (at 50.0 µM); 4% in assay [6] (setting [7]); 99% (active) in assay [6] (setting [8]); 98.9% (active) in assay [6] (at 50.0 µM).
`C=C1C(=O)C23CC[C@H]4C(C)(CCC[C@]4(C)C(=O)O)[C@@H]2CCC1C3` (stereo partly specified): the growth inhibition in assay [1] (setting [7]) is 94% (active); in assay [1] (setting [8]) it was 99% (active); in assay [1] (at 50.0 µM), 90.5% (active); in assay [2] (setting [7]), 96% (active); in assay [2] (setting [8]), 99% (active); in assay [2] (at 50.0 µM) it was 93.7% (active). Besides, the growth inhibition in assay [3] (setting [7]) was 93% (active); in assay [3] (setting [8]), 99% (active); in assay [3] (at 50.0 µM), 93% (active); in assay [4] (setting [7]), 72% (active); in assay [4] (setting [8]) it was 99% (active); in assay [4] (at 50.0 µM), 88.3% (active). The growth inhibition in assay [5] (setting [7]) was 95% (active); in assay [5] (setting [8]), 99% (active); in assay [5] (at 50.0 µM), 92% (active); in assay [6] (setting [7]), 97% (active); in assay [6] (setting [8]) it was 99% (active); in assay [6] (at 50.0 µM), 92.7% (active).
As for `C=CCOC(=O)CCC(=O)N(CC)CC`, the growth inhibition is 4% in assay [1] (setting [7]); -10% in assay [1] (setting [8]); -8.95% in assay [1] (at 50.0 µM); -1% in assay [2] (setting [7]); 1% in assay [2] (setting [8]); -12.7% in assay [2] (at 50.0 µM). Also, the growth inhibition in assay [3] (setting [7]) is -6%; in assay [3] (setting [8]), -11%; in assay [3] (at 50.0 µM) it was -25.1%; in assay [4] (setting [7]), -7%; in assay [4] (setting [8]), 0%; in assay [4] (at 50.0 µM), 72.5% (active). Moreover, the growth inhibition is -2% in assay [5] (setting [7]); 1% in assay [5] (setting [8]); -7.35% in assay [5] (at 50.0 µM); -2% in assay [6] (setting [7]); -10% in assay [6] (setting [8]); -2.3% in assay [6] (at 50.0 µM).
